In all, about 37,000 compounds went through this assay and about 2,800 (7.6%) were called active. Not shown: some 1% with an inconclusive outcome. Cut-off read from the data, not from the text of the source: active = inhibition above about 80%; inconclusive = no clear call, values can overlap the other calls; inactive = below that. Only a selection was taken, and actives are over-represented in it overall.
Assay: NOMO-1 AML cell viability reduction, primary screen, STK33 inhibitor project, CellTiter-Glo luminescence (AID 2330)
Conditions: NOMO-1 AML viability, 72 h, stronger effect = higher value, concentration not given here

Compound | inhibition
O=c1[nH]c(CSCCO)nc2c1C1(CCCCC1)Cc1ccccc1-2 | 8.91% (inactive)
COC(=O)c1cc(NC(=O)Cc2ccccc2[N+](=O)[O-])ccc1Cl | 62.9% (inactive)
C[C@H](CO)N1C[C@H](C)[C@H](CN(C)S(C)(=O)=O)Oc2ccc(NC(=O)Nc3ccc(F)cc3)cc2C1=O | 14.7% (inactive)
N#Cc1cccc(CSc2nnc(CCCO)n2-c2ccccc2)c1 | -3.86% (inactive)
C=CC(C)(O)CCC1(C)C2=C(C(OC(C)=O)C(OC(C)=O)C1C)C(C)(C)CCC2 (configuration not stated) | 115% (active)
CCN(CC)C(=O)c1ccc(O)c(OC)c1 | -13.3% (inactive)
CC1(C)CC[C@]2(C(=O)O)CC[C@]3(C)C(=CCC4[C@@]5(C)CC[C@H](OC6O[C@H](CO)[C@@H](O)[C@H](O[C@@H]7O[C@H](CO)[C@@H](O)[C@H](O)[C@H]7O)[C@H]6O)C(C)(C)C5CC[C@]43C)[C@@H]2C1 (some centres not stated) | 119% (active)
S=c1nc2c(cnn2-c2ccccc2)c(Nc2ccccc2)[nH]1 | 12% (inactive)
C=C1CCC(C)C(C)(CCC2=CC(OC)OC2=O)C/C=C\C=C\1C(=O)O (configuration not stated) | 9.74% (inactive)
C[C@@H]1CN([C@H](C)CO)C(=O)c2cccc(NC(=O)Nc3cccc4ccccc34)c2O[C@@H]1CN(C)C(=O)Nc1ccc(F)cc1 | 97% (active)
CC1(C)C2CC[C@]3(C)C(C(=O)C=C4[C@@H]5C[C@@](C)(C(=O)O)CC[C@]5(C)CC[C@]43C)[C@@]2(C)CC[C@@H]1O (some centres not stated) | 63.8% (inactive)
Cc1c(C(=O)N2CCOCC2)[nH]c2ccc(OCc3ccccc3)cc12 | 34.1% (inactive)
Cn1c(=O)c2c(nc(SCC(=O)O)n2Cc2ccc(F)cc2)n(C)c1=O | 17.9% (inactive)
C[C@@H]1CN([C@@H](C)CO)C(=O)c2cccc(NS(=O)(=O)c3ccccc3)c2O[C@@H]1CN(C)S(=O)(=O)c1ccc(F)cc1 | 65% (inactive)
CCOC(=O)c1c(NC(=O)Cn2nc([N+](=O)[O-])c(Br)c2C)sc2c1CCCC2 | 41.4% (inactive)
O=C(CSc1nnc2ccc3ccccc3n12)Nc1ccc2c(c1)OCCO2 | 12.1% (inactive)
CC1CCCCC1NC(=O)CSc1nnc(N)s1 (configuration not stated) | 13.1% (inactive)
C[C@H]1CN([C@@H](C)CO)C(=O)Cc2cc(N(C)C)ccc2O[C@@H]1CN(C)Cc1ccc(-c2ccccc2)cc1 | 65.8% (inactive)
C[C@@H]1CN([C@H](C)CO)C(=O)c2cccc(NS(C)(=O)=O)c2O[C@@H]1CN(C)C(=O)Nc1cccc2ccccc12 | -9.1% (inactive)
COc1cccc(-c2cc(C(F)(F)F)n3nc(C(=O)NCc4ccccn4)cc3n2)c1 | 12.5% (inactive)
C=CC1(C)C=C2CCC3C(C)(C)C(O[C@@H]4O[C@@H](CO)[C@H](O)[C@H]4O)CCC3(C)C2CC1O[C@@H]1O[C@H](C)[C@@H](OC)[C@H](O)[C@H]1O (some centres not stated) | 14% (inactive)

Compound | inhibition
C[C@H](CO)N1C[C@H](C)[C@H](CN(C)Cc2ccc3c(c2)OCO3)Oc2c(NC(=O)NC3CCCCC3)cccc2C1=O | 42.4% (inactive)
C[C@H]1CN([C@@H](C)CO)C(=O)c2cccc(NS(C)(=O)=O)c2O[C@@H]1CN(C)C(=O)Nc1ccc(F)cc1 | -0.485% (inactive)
C[C@@H]1CN([C@H](C)CO)C(=O)c2cccc(NC(=O)Nc3ccccc3)c2O[C@H]1CN(C)Cc1ccccc1 | 75.5% (inactive)
O=C(CSc1nnc(-c2ccccc2)n1-c1ccc(Cl)cc1)Nc1ccc(Cl)cc1 | 83.3% (active)
C[C@H](CO)N1C[C@H](C)[C@H](CN(C)S(=O)(=O)c2ccc(Cl)cc2)Oc2c(NS(C)(=O)=O)cccc2C1=O | 9.14% (inactive)
C[C@@H]1CN([C@H](C)CO)C(=O)c2cc(NC(=O)Nc3ccc(C(F)(F)F)cc3)ccc2O[C@H]1CN(C)C(=O)Nc1ccccc1 | 24.7% (inactive)
CCc1cc(C(=O)OC)c(NC(=O)CC2Sc3ccc(C(F)(F)F)cc3NC2=O)s1 (configuration not stated) | 43.5% (inactive)
C[C@@H]1CN([C@@H](C)CO)C(=O)c2cccc(NC(=O)C3CC3)c2O[C@@H]1CN(C)Cc1ccccc1 | 4.47% (inactive)
C[C@H]1CN([C@@H](C)CO)C(=O)c2cccc(NS(=O)(=O)c3cn(C)cn3)c2O[C@@H]1CN(C)C(=O)Nc1ccc(F)cc1 | 7.11% (inactive)
Cc1ccc(S(=O)(=O)Nc2ccc3c(c2)CC(=O)N([C@H](C)CO)C[C@@H](C)[C@H](CN(C)Cc2ccc(C(F)(F)F)cc2)O3)cc1 | 108% (active)
COC(=O)C(C)N(C(=O)c1ccccc1[N+](=O)[O-])c1c(C)cccc1C (configuration not stated) | 3.25% (inactive)
C[C@@H]1CN([C@@H](C)CO)C(=O)c2cccc(NC(=O)Nc3ccccc3)c2O[C@H]1CN(C)Cc1ccccc1 | 117% (active)
O=C(CSc1nc(O)cc(=O)n1-c1ccccc1F)Nc1ccc(Cl)cc1Cl | 9.63% (inactive)
COc1ccc(NC(=O)Nc2cccc3c2O[C@H](CN(C)S(=O)(=O)c2cccs2)[C@H](C)CN([C@@H](C)CO)C3=O)cc1 | 34.9% (inactive)
C[C@@H]1CN([C@H](C)CO)C(=O)Cc2cc(NC(=O)Cn3cnnn3)ccc2O[C@H]1CN(C)Cc1ccc(C(F)(F)F)cc1 | -4.05% (inactive)
C/C=C(/C)C(=O)O[C@H]1CC(C)(C)C[C@H]2C3=CCC4[C@@]5(C)CC[C@H](O[C@@H]6O[C@H](C(=O)O)[C@@H](O[C@@H]7O[C@H](CO)[C@H](O)[C@H](O)[C@H]7O[C@@H]7O[C@H](CO)[C@@H](O)[C@H](O)[C@H]7O)[C@H](O)[C@H]6O[C@@H]6O[C@@H](C)[C@H](O)[C@@H](O)[C@H]6O)C(C)(C)C5CC[C@@]4(C)[C@]3(C)[C@@H](O)[C@@H](O)[C@@]12CO (some centres not stated) | 119% (active)
C/C=C(/C)C(=O)O[C@H]1CC(C)(C)C[C@H]2C3=CCC4[C@@]5(C)CC[C@H](O[C@@H]6O[C@H](C(=O)O)[C@@H](O[C@@H]7O[C@H](CO)[C@H](O)[C@H](O)[C@H]7O[C@@H]7O[C@H](CO)[C@@H](O)[C@H](O)[C@H]7O)[C@H](O)[C@H]6O[C@@H]6O[C@@H](C)[C@H](O)[C@@H](O)[C@H]6O)C(C)(C)C5CC[C@@]4(C)[C@]3(C)[C@@H](OC(C)=O)[C@@H](O)[C@@]12COC(C)=O (some centres not stated) | 121% (active)
Cc1noc(C)c1NC(=O)Nc1ccc2c(c1)C(=O)N([C@@H](C)CO)C[C@H](C)[C@H](CN(C)S(=O)(=O)c1ccc(Cl)cc1)O2 | -6.69% (inactive)
C[C@H](CO)N1C[C@H](C)[C@H](CN(C)S(=O)(=O)c2cccs2)Oc2ccc(NS(=O)(=O)c3ccc(Cl)cc3)cc2CC1=O | 12.4% (inactive)
CC(=O)c1cccc(NC(=O)CN(C)S(=O)(=O)c2ccc3ccccc3c2)c1 | 19.7% (inactive)
CC1OC(OC2C(OC3C(O[C@H]4CC[C@@]5(C)C(CC[C@]6(C)C5CC=C5[C@@H]7CC(C)(C)C[C@@H](O)[C@]7(C)CC[C@]56C)C4(C)C)OC(C(=O)O)C(O)C3O)OC(CO)C(O)C2O)C(O)C(O)C1O (some centres not stated) | 25.4% (inactive)

Compound | inhibition
COc1ccc(S(=O)(=O)Nc2ccc3c(c2)CC(=O)N([C@@H](C)CO)C[C@@H](C)[C@@H](CN(C)C(=O)Nc2c(C)noc2C)O3)cc1 | -6.01% (inactive)
C[C@@H]1CN([C@@H](C)CO)C(=O)Cc2cc(NC(=O)Nc3ccc(F)cc3)ccc2O[C@@H]1CN(C)S(=O)(=O)c1ccccc1 | 20.8% (inactive)
COc1ccc(NC(=O)N(C)C[C@@H]2Oc3c(NS(C)(=O)=O)cccc3C(=O)N([C@H](C)CO)C[C@H]2C)cc1 | 12.7% (inactive)
COc1c2c(cc3occ(-c4ccc5c(c4)OCO5)c(=O)c13)OC(C)(C)C=C2 | 23.7% (inactive)
Cc1noc(C)c1NC(=O)Nc1ccc2c(c1)C(=O)N([C@@H](C)CO)C[C@H](C)[C@@H](CN(C)C)O2 | 17.2% (inactive)
C[C@@H]1CN([C@H](C)CO)C(=O)c2cc(NC(=O)Cn3cnnn3)ccc2O[C@@H]1CN(C)Cc1ccc(C(F)(F)F)cc1 | 21.9% (inactive)
C=C1C(=O)O[C@H]2C3=C(C)C[C@H](OC(C)=O)C[C@]3(C)CC[C@@H]12 | 122% (active)
Cc1cc(=O)[nH]c(SCC(=O)Nc2cccc3ccccc23)n1 | -1.97% (inactive)
COC(=O)c1c(NC(=O)c2cc(-c3ccccn3)nc3c(C)cc(C)cc23)sc(C)c1C | 19.6% (inactive)
C[C@@H]1CN([C@@H](C)CO)C(=O)c2cc(NS(=O)(=O)c3ccc(Cl)cc3)ccc2O[C@H]1CN(C)C(=O)Nc1ccc(C(F)(F)F)cc1 | 7.09% (inactive)
Cc1ccnc(NC(c2cccc(Br)c2)c2ccc3ccc(C)nc3c2O)c1 (configuration not stated) | 126% (active)
CC1CCC(C(C)C)C(=O)/C1=C\c1ccc(NC(=O)CCC(=O)O)cc1 (configuration not stated) | 10% (inactive)
CCn1c(SCC(=O)c2ccc(OC)cc2)nnc1-c1ccc(Cl)cc1Cl | -7.21% (inactive)
COC(=O)C1=C[C@H](O[C@@H]2O[C@H](CO)[C@@H](O)[C@H](O)[C@H]2O)C[C@H]2[C@]3(C)C[C@@H](c4ccoc4)OC(=O)[C@H]3CC[C@@]12C | 22.8% (inactive)
C[C@@H]1CN([C@@H](C)CO)C(=O)Cc2cc(NC(=O)C3CCCCC3)ccc2O[C@@H]1CN(C)Cc1ccncc1 | 15.8% (inactive)
Cc1noc(C)c1NC(=O)Nc1ccc2c(c1)C(=O)N([C@@H](C)CO)C[C@@H](C)[C@@H](CN(C)CC1CCCCC1)O2 | -6.14% (inactive)
C[C@@H]1CN([C@H](C)CO)C(=O)Cc2cc(NC(=O)Cc3ccccc3)ccc2O[C@@H]1CN(C)Cc1ccccc1 | -13.8% (inactive)
COC(=O)c1ccccc1NC(=O)C(C)Oc1ccccc1F (configuration not stated) | 8.1% (inactive)
CNC[C@H]1Oc2c(NC(=O)C3CC3)cccc2C(=O)N([C@@H](C)CO)C[C@@H]1C | 15.2% (inactive)
Cc1ccc(S(=O)(=O)N(C)C[C@@H]2Oc3c(NC(=O)C4CCCCC4)cccc3C(=O)N([C@H](C)CO)C[C@H]2C)cc1 | 16.1% (inactive)

— PubChem BioAssay AID2330 (Broad Institute, 2010)
